Source: PubChem BioAssay (NCI)
This is part of a sample that, as a whole, favours compounds with a hit. Of some 83,000 tested, about 20% had one in any assay.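 Interpretation: 100, growth as untreated; towards 0, rising growth inhibition; 0, no net growth; 0 to -100, cell death. Compounds scoring below 10 were considered active.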 Unmarked numbers belong to inactive results. Activity calls are given as the source filed them.

test system: SK-MEL-2 melanoma; assay: NCI-60 one-dose screen, 48 h (100 = growth as untreated, 0 = no growth, -100 = all killed); settings: 10 µM unless noted

SMILES | growth
Cc1cc(S(=O)(=O)/N=C(\N)n2nc(C)c(C)c2C)c(SCc2ccccc2)cc1Cl | -12.3% (active)
Oc1ccc(Cl)cc1/C=N\NC(=S)N/N=C/c1cc(Cl)ccc1O | 26.2%
O=C(/C=C/c1cccs1)Nc1ncc(Cc2ccccc2F)s1 | 46.5%
COC(=O)CC[C@H](C)[C@H]1CC[C@H]2[C@@H]3CC[C@@H]4CC5(CC[C@]4(C)[C@H]3CC(=O)[C@]12C)Nc1ccccc1NC5=NC(C)(C)C (some centres not stated) | 90.9%
CC1CCc2c(C(=O)Nc3ncc(Cc4cccc([N+](=O)[O-])c4)s3)csc2C1 (configuration not stated) | 52.7%
O=C1/C=C/[C@@H](O)[C@@H]2C[C@@H](O)C[C@H]2/C=C/CCC[C@H](CCc2ccccc2)O1 | -8.8% (active)
O=C(Nc1ccccc1O)c1ccc(CNC(=O)c2sccc2Nc2ccnc(C(F)(F)F)c2)cc1 | 0.0247% (active)
COc1ccc(C(=O)/C=C/c2c(C(F)(F)F)nc3ccccn23)cc1OC | 31.3%
CCC(=C(c1ccc(OCCN2CCCCC2)cc1)c1ccc(OCCN2CCCCC2)cc1)c1ccc(Cl)cc1 | -76.1% (active)
O=C1Nc2ccc(C(=O)O)cc2/C1=N/c1nnc(Sc2ccccc2)s1 | 112%
CCN1CCN(C(=O)[C@]23CCC(C)(C)C[C@@H]2C2=CC[C@@H]4[C@@]5(C)CCC(=O)C(C)(C)[C@@H]5CC[C@@]4(C)[C@]2(C)CC3)CC1 | 77.1%
Nc1ncnc2c1C(c1ccccc1)c1ccc3ccccc3c1O2 (configuration not stated) | 91.1%
Cn1cc(-c2ccc3nc(-c4ccc(CC(=O)ONc5cc(C(C)(C)C)on5)cc4)cnc3c2)cn1 | 13%
Cc1ccc2c(c1)=C/C(=C\c1cc(-c3ccccc3)oc1O)C(=O)N=2 | 114%
COc1ccc(-c2nc3c(ncc4ccc(=O)[nH]c43)s2)cc1 | 106%
CC1CN(S(=O)(=O)c2oc(-c3ccc(Cl)cc3)nc2C#N)CC(C)O1 (configuration not stated) | 75.5%
C#CCOC(=O)/C=C/c1cn(-c2ccccc2)nc1-c1ccc(OC)cc1 | 90.4%
O=C(Nc1cccc(Cl)c1)Nc1cccc(Cn2c(=O)[nH]c3ccc(Oc4ncccn4)cc3c2=O)c1 | 69.6%
COc1ccc(/C=C/C(=O)c2cc3c(N)c(C(=O)Nc4cccc5ccccc45)sc3nc2C)cc1 | 70.9%
CCCNc1nc2ccccc2c2c1S(=O)(=O)c1ccc(Cl)cc1C2=O | 8.94% (active)
NC(=O)CSc1oc(-c2ccccc2)nc1S(=O)(=O)c1ccc(Br)cc1 | 99.2%
N#CSc1c[nH]c2cccc(/C=C/C(=O)/C=C(/C=C/c3cccc4[nH]cc(SC#N)c34)OB(F)F)c12 | -65% (active)
C=C1C(=O)O[C@H]2[C@H]1CC/C(COC(=O)NCc1ccc(Cn3c(=O)sn(CCCCC)c3=O)cc1)=C\CC[C@@]1(C)O[C@@H]21 | 76.3%
N#CC(C#N)N=Nc1ccc(Br)cc1 | 82.1%
COc1ccc(-c2noc(C(=O)O)c2-c2cc(OC)c(OC)c(OC)c2)cc1 | 13.8%
COc1c(B(O)O)cccc1-c1cc(C)c2c(ccc3[nH]ncc32)n1 | 116%
COc1ccc2cc1Oc1ccc(cc1)C[C@H]1c3c(cc4c(c3Oc3cc5c(cc3OC)CCN(C)[C@@H]5C2)OCO4)CCN1C | 69.9%

test system: EKVX NSCLC; assay: as above; settings: 10 µM unless noted

SMILES | growth
NC(=O)C(=O)c1ccccc1NC=O | 101%
N#Cc1c(-c2ccccc2)[nH]c2ncc(-c3ccccc3)n2c1=O | 75.3%
O=S(=O)(Nc1cc(Cl)ccc1Cl)c1ccc(-c2cnc(C3CC3)o2)cc1 | 58.7%
COc1cc(C2CC(c3ccc(Nc4nc(Nc5ccc(Cl)cc5)nc(Nc5ccc(Cl)cc5)n4)cc3)=NN2C(C)=O)cc(OC)c1OC (configuration not stated) | 94%
N#Cc1c(-c2ccc(Cl)cc2)c(C#N)c2c(C#N)c(N)nn2c1N | 68.3%
CC(=O)N1N=C(c2ccc(Nc3nc(Nc4ccccc4)nc(Nc4ccccc4)n3)cc2)CC1c1cccc([N+](=O)[O-])c1 (configuration not stated) | 77.3%
N#CC1=C(c2ccccc2)Nc2c(c(-c3ccc(Cl)cc3)nn2-c2ccccc2)C12C(=O)Nc1ccc(Cl)cc12 (configuration not stated) | 61.6%
O=C(Nc1nc2ccc(C(=O)N3CCN(/C=C/c4ccccc4)CC3)cc2s1)c1ccc(NCCc2ccccc2)c([N+](=O)[O-])c1 | 50.6%
Cc1ccc(/C=C2\COc3ccc(O)cc3C2=O)cc1 | 97.8%
CCNCCNc1cc(C2CCCCC2)c(C#N)c2nc3ccccc3n12 | 36%
Nc1c(C(=O)Nc2ccncc2)sc2nc3c(cc12)C(O)CCC3 (configuration not stated) | 99.9%
C=CCN=c1sc2c(n1NC(=O)c1cc3ccc1CCc1ccc(cc1)CC3)C(=O)c1ccccc1C2=O | -20.2% (active)
Cc1nc2sc(C(=O)Nc3cccc(Br)c3)c(N)c2cc1C(O)c1ccccc1 (configuration not stated) | 48.5%
Cc1cc(S(=O)(=O)/N=C(\N)n2nc(C)c(C)c2C)c(SCc2ccccc2)cc1Cl | 38.9%
Oc1ccc(Cl)cc1/C=N\NC(=S)N/N=C/c1cc(Cl)ccc1O | 50.3%
O=C(/C=C/c1cccs1)Nc1ncc(Cc2ccccc2F)s1 | 26.1%
COC(=O)CC[C@H](C)[C@H]1CC[C@H]2[C@@H]3CC[C@@H]4CC5(CC[C@]4(C)[C@H]3CC(=O)[C@]12C)Nc1ccccc1NC5=NC(C)(C)C (some centres not stated) | 87.5%
CC1CCc2c(C(=O)Nc3ncc(Cc4cccc([N+](=O)[O-])c4)s3)csc2C1 (configuration not stated) | 25.6%
O=C1/C=C/[C@@H](O)[C@@H]2C[C@@H](O)C[C@H]2/C=C/CCC[C@H](CCc2ccccc2)O1 | 8.4% (active)
O=C(Nc1ccccc1O)c1ccc(CNC(=O)c2sccc2Nc2ccnc(C(F)(F)F)c2)cc1 | 59.2%

SMILES | growth
COc1ccc(C(=O)/C=C/c2c(C(F)(F)F)nc3ccccn23)cc1OC | 8.13% (active)
CCC(=C(c1ccc(OCCN2CCCCC2)cc1)c1ccc(OCCN2CCCCC2)cc1)c1ccc(Cl)cc1 | -82.1% (active)
O=C1Nc2ccc(C(=O)O)cc2/C1=N/c1nnc(Sc2ccccc2)s1 | 104%
CCN1CCN(C(=O)[C@]23CCC(C)(C)C[C@@H]2C2=CC[C@@H]4[C@@]5(C)CCC(=O)C(C)(C)[C@@H]5CC[C@@]4(C)[C@]2(C)CC3)CC1 | 63.3%
Nc1ncnc2c1C(c1ccccc1)c1ccc3ccccc3c1O2 (configuration not stated) | 90.6%
Cn1cc(-c2ccc3nc(-c4ccc(CC(=O)ONc5cc(C(C)(C)C)on5)cc4)cnc3c2)cn1 | 39.2%
Cc1ccc2c(c1)=C/C(=C\c1cc(-c3ccccc3)oc1O)C(=O)N=2 | 92.6%
COc1ccc(-c2nc3c(ncc4ccc(=O)[nH]c43)s2)cc1 | 63.8%
CC1CN(S(=O)(=O)c2oc(-c3ccc(Cl)cc3)nc2C#N)CC(C)O1 (configuration not stated) | 101%
C#CCOC(=O)/C=C/c1cn(-c2ccccc2)nc1-c1ccc(OC)cc1 | 93.4%
O=C(Nc1cccc(Cl)c1)Nc1cccc(Cn2c(=O)[nH]c3ccc(Oc4ncccn4)cc3c2=O)c1 | 72.4%
COc1ccc(/C=C/C(=O)c2cc3c(N)c(C(=O)Nc4cccc5ccccc45)sc3nc2C)cc1 | 92.4%
CCCNc1nc2ccccc2c2c1S(=O)(=O)c1ccc(Cl)cc1C2=O | 25.8%
NC(=O)CSc1oc(-c2ccccc2)nc1S(=O)(=O)c1ccc(Br)cc1 | 95.4%
N#CSc1c[nH]c2cccc(/C=C/C(=O)/C=C(/C=C/c3cccc4[nH]cc(SC#N)c34)OB(F)F)c12 | -10.4% (active)
C=C1C(=O)O[C@H]2[C@H]1CC/C(COC(=O)NCc1ccc(Cn3c(=O)sn(CCCCC)c3=O)cc1)=C\CC[C@@]1(C)O[C@@H]21 | 84.3%
N#CC(C#N)N=Nc1ccc(Br)cc1 | 55.9%
COc1ccc(-c2noc(C(=O)O)c2-c2cc(OC)c(OC)c(OC)c2)cc1 | 44.1%
COc1c(B(O)O)cccc1-c1cc(C)c2c(ccc3[nH]ncc32)n1 | 65.8%
COc1ccc2cc1Oc1ccc(cc1)C[C@H]1c3c(cc4c(c3Oc3cc5c(cc3OC)CCN(C)[C@@H]5C2)OCO4)CCN1C | 75.1%
